# Test results published in PubChem BioAssay (NCATS).
# Results filed as inconclusive are left out. Values without a mark were called inactive. The source made the active and inactive calls. Calls follow the shape of the dose curve; as a rule, active = well fitted cell-killing curve with a large enough effect; inconclusive = small, poorly fitted or top-dose-only effect, or effect the other way; inactive = no such curve, though single readings can be large or run the other way.
# Test: Quantitative High-Throughput drug screen in 47 multiple myeloma cell lines against the NCATS MIPE library collection: SKMM1_PLB cell viability assay (AID 1919863); also: nearly all actives have a fitted effect of over 35% in size; as to viability: series mostly up to about 46 µM
# Settings: SKMM1 myeloma viability, CellTiter-Glo ATP, 48 h; viability: stronger effect = lower value
# Excerpt: PI: Beverly A. Mock Ph.D.
# Laboratory of Cancer Biology and Genetics,
# Center for Cancer Research, National Cancer Institute,
# National Institute of Health, Bethesda, Maryland
# Drug resistance and disease progression are common in multiple myeloma (MM) patients, underscoring the need for new therapeutic combinations. […] We hypothesized that effective combinations would reduce MYC expression and enhance p16 activity. […] These preclinical data identify potentially useful drug combinations for evaluation in drug-resistant MM and reveal potential mechanisms of combined drug sensitivity.
# Described herein is the primary MIPE qHTS used to cherrypick compounds. Validated compounds were then further tested for potential synergistic activiy.
# [1] Peat TJ, Gaikwad SM, Dubois W, Gyabaah-Kessie N, Zhang S, Gorjifard S, Phyo Z, Andres M, Hughitt VK, Simpson RM, Miller MA, Girvin AT, Taylor A, Williams D, D'Antonio N, Zhang Y, Rajagopalan A, Flietner E, Wilson K, Zhang X, Shinn P, Klumpp-Thomas C, McKnight C, Itkin Z, Chen L, Kazandijian D, Zhang J, Michalowski AM, Simmons JK, Keats J, Thomas CJ, Mock BA. Drug combinations identified by high-throughput screening promote cell cycle transition and upregulate Smad pathways in myeloma. Cancer Lett. 2023 Aug 1;568:216284. doi: 10.1016/j.canlet.2023.216284. Epub 2023 Jun 24. PMID: 37356470; PMCID: PMC10408729.
# SEQUENCE No. (e.g., 1, 2, 3, etc.); […] (e.g., Cells, Incubation, Reagent, etc.); VALUE and DESCRIPTION.
# 1; Cells; 5 uL; white, solid bottom 1536-well Greiner assay plate.
# 2; Compounds; 23 nL; Kalypsis pin tool (Wako USA) equipped with a 1536-well pin head to transfer to the assay plates.
# 3; Incubation; 48 hours; 37C incubation.
# 4; Reagent;5uL; CellTiter Glo (Promega).
# 5; Detector; 425V; Luminescence; Viewlux PerkinElmer.
# NOTES (numbers refer to Sequence numbers above)
# 1. The cell-based screening methods employed in this study were like those previously published. Briefly, the corresponding myeloma cell lines were screened in 1,536-well plates with 500 cells, 5-uL per well for inhibition of cell viability (assessed by measuring ATP levels with CellTiterGlo).
# 2. NCATS MIPE 4.0 library of approved and investigational drugs were added using the Kalypsis pin tool. Wells treated with DMSO only for 100% viability and media only for 0% viability were used as controls.
# 3. The assay plates were covered and incubated for 48 hours in a 37C, 5% CO2 incubator with controlled humidity.
# 4. After 48 hours, CellTilter-GloTM luminescent substrate mix (Promega) reagent was added to the assay plate and plates we incubated for 5 min at room temperature.
# 5. Signal was measured as median relative luminescence units on a ViewLux (PerkinElmer) multiplate reader.
# [1] Heske CM, Davis MI, Baumgart JT, Wilson K, Gormally MV, Chen L, Zhang X, Ceribelli M, Duveau DY, Guha R, Ferrer M, Arnaldez FI, Ji J, Tran HL, Zhang Y, Mendoza A, Helman LJ, Thomas CJ. Matrix Screen Identifies Synergistic Combination of PARP Inhibitors and Nicotinamide Phosphoribosyltransferase (NAMPT) Inhibitors in Ewing Sarcoma. Clin Cancer Res. 2017 Dec 1;23(23):7301-7311. doi: 10.1158/1078-0432.CCR-17-1121. Epub 2017 Sep 12. PMID: 28899971; PMCID: PMC6636827.
# Potency is read from the fitted curve at half-maximal effect.
Structure (SMILES),Potency,viability [%]
N[C@@H](Cc1ccc(N(CCCl)CCCl)cc1)C(=O)O,26.4 µM (active),–
NCC1(CC(=O)O)CCCCC1,–,140
CN(C)CCc1ccc(O)cc1,–,107
Cn1cc(C2=C(c3cn(C4CCN(Cc5ccccn5)CC4)c4ccccc34)C(=O)NC2=O)c2ccccc21,–,86.1
COC1(CS(=O)c2ccccc2)CCN(CCc2c[nH]c3ccc(F)cc23)CC1 (centres undefined),–,116
O=C1CC[C@@]2(O)[C@H]3Cc4ccc(O)c5c4[C@@]2(CCN3CC2CC2)[C@H]1O5,–,110
COc1ccc2c(c1OC)CN1CCc3cc4c(cc3C1C2)OCO4 (centres undefined),–,104
Cc1cccc(C)c1NC(=O)CN1CCCC1=O,–,118
O=c1[nH]c2ccccc2n1CCCN1CCC(n2c(=O)[nH]c3cc(Cl)ccc32)CC1,–,125
COC[C@@H](NC(C)=O)C(=O)NCc1ccccc1,–,103
C[C@@H]1O[C@@H](O[C@H]2C[C@@H](O)[C@]3(CO)[C@H]4[C@H](O)C[C@]5(C)[C@@H](C6=CC(=O)OC6)CC[C@]5(O)[C@@H]4CC[C@]3(O)C2)[C@H](O)[C@H](O)[C@H]1O,0.059 µM (active),–
CNC(=O)N1N=C(c2ccc(N)cc2)c2cc3c(cc2CC1C)OCO3 (centres undefined),5.26 µM (active),–
Fc1ccc(C(OCCN2CCN(CCCc3ccccc3)CC2)c2ccc(F)cc2)cc1,23.5 µM (active),–
C[C@@H]1[C@@H](C(=O)C[C@H]2O[C@@H]3O[C@]4(C)CC[C@@H]5[C@H](C)CC[C@@H]([C@H]2C)[C@@]35OO4)O[C@@H]2O[C@]3(C)CC[C@H]4[C@H](C)CC[C@@H]1[C@@]24OO3,0.743 µM (active),–
C#CCN(C)[C@H](C)Cc1ccccc1,16.6 µM (active),–
O=C(O)C(=O)c1cn(Cc2ccccc2)c2ccc(-c3ccc(OC(F)(F)F)cc3)cc12,3.72 µM (active),–
C[C@@H]1[C@@H](CC(C[C@H]2O[C@@H]3O[C@]4(C)CC[C@@H]5[C@H](C)CC[C@@H]([C@H]2C)[C@@]35OO4)C[S+](=O)([O-])c2ccc(COC(=O)N(C)C)cc2)O[C@@H]2O[C@]3(C)CC[C@H]4[C@H](C)CC[C@@H]1[C@@]24OO3 (some centres undefined),0.166 µM (active),–
Cc1sc2c(c1C)C(c1ccc(Cl)cc1)=N[C@@H](CC(=O)OC(C)(C)C)c1nnc(C)n1-2,0.372 µM (active),–
COC[C@H]1OC(=O)c2coc3c2[C@@]1(C)C1=C(C3=O)C2CCC(=O)[C@@]2(C)C[C@H]1OC(C)=O (some centres undefined),2.96 µM (active),–
